Measured values: PubChem BioAssay (NCATS)
Records with an inconclusive call do not appear. A call without a number means that no potency is given here. Values without a mark were called inactive. Calls of active or inactive are those of the source. Calls follow the shape of the dose curve; as a rule, active = well fitted curve in the direction sought with a large enough effect; inconclusive = small, poorly fitted or top-dose-only effect, or another doubt; inactive = no such curve, though single readings can be large; an effect the other way counts as inactive or inconclusive.

Experiments:
Es-2 = test: Primary qHTS to identify gynecologic anti-cancer compounds using libraries of approved drugs and bioactive compounds (AID 1345084); conditions: Gynecologic cancer cell panel viability, ATPlite luminescence, 48 h; series mostly up to 57.5 µM; also: nearly all actives have a fitted effect of over 55% in size
In short: (§1)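 Measured: luminescence after ATPlite addition (15 min, RT). Exposure: 48 h, 37 C, 5% CO2.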

HeLa = test: as above; conditions: Gynecologic cancer cell panel viability, ATPlite luminescence, 48 h; series mostly up to 57.5 µM
In short: as §1

Hek293T = test: as above; conditions: Gynecologic cancer cell panel viability, ATPlite luminescence, 48 h, control line for the selectivity index; series mostly up to 57.5 µM
In short: as §1

JEG-3 = test: as above; conditions: Gynecologic cancer cell panel viability, ATPlite luminescence, 48 h; series mostly up to 57.5 µM
In short: as §1

OV90 = test: as above; conditions: Gynecologic cancer cell panel viability, ATPlite luminescence, 48 h; series mostly up to 57.5 µM
In short: as §1

PA-1 = test: as above; conditions: Gynecologic cancer cell panel viability, ATPlite luminescence, 48 h; series mostly up to 57.5 µM
In short: as §1

SKOV3 = test: as above; conditions: Gynecologic cancer cell panel viability, ATPlite luminescence, 48 h; series mostly up to 57.5 µM
In short: as §1

Tov-21-G = test: as above; conditions: Gynecologic cancer cell panel viability, ATPlite luminescence, 48 h; series mostly up to 57.5 µM
In short: as §1

Tov112D = test: as above; conditions: Gynecologic cancer cell panel viability, ATPlite luminescence, 48 h; series mostly up to 57.5 µM
In short: as §1

[1] = Drug repurposing screens with cells derived from glioblastoma tumor samples (AID 1345199); conditions: GBM patient neurospheres viability, ATP luminescence, 48 h; also: nearly all actives have a fitted effect of over 40% in size; also: potency is read from the fitted curve at half-maximal effect
In short: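 Four patient lines of CD133+ GBM neurospheres were screened at several concentrations; hits were retested in those lines plus three slower-growing GBM lines, using 48-hour treatment and ATP-based viability.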

[2] = at 45.9 µM (top of the series), tumour line B
[3] = at 45.9 µM (top of the series), tumour line D
[4] = at 46.1 µM (top of the series), tumour line C
[5] = at 46 µM (top of the series), tumour line A

Question: For `CCCCN1C[C@H](O)[C@@H](O)[C@H](O)[C@H]1CO`, which Potency (Es-2) is on record?
Answer: inactive

Question: And the Potency (HeLa)?
Answer: inactive

Question: What about the Potency (Hek293T) of the same compound?
Answer: inactive

Question: What about the Potency (JEG-3) of the same compound?
Answer: inactive

Question: And the Potency (OV90)?
Answer: inactive

Question: What about the Potency (PA-1) of the same compound?
Answer: inactive

Question: And the Potency (SKOV3)?
Answer: inactive

Question: What about the Potency (Tov-21-G) of the same compound?
Answer: inactive

Question: What about the Potency (Tov112D) of the same compound?
Answer: inactive

Question: And the activity, negative = cell killing [1, 2]?
Answer: -11.2%

Question: What about the activity, negative = cell killing [1, 3] of the same compound?
Answer: -2.4%

Question: And the activity, negative = cell killing [1, 4]?
Answer: -21.4%

Question: Which results are given for `NS(=O)(=O)Cc1noc2ccccc12`?
Answer: Potency (Es-2): inactive; Potency (HeLa): inactive; Potency (Hek293T): inactive; Potency (JEG-3): inactive; Potency (OV90): inactive; Potency (PA-1): inactive; Potency (SKOV3): inactive; Potency (Tov-21-G): inactive; Potency (Tov112D): inactive; activity, negative = cell killing [1, 2]: -12.5%; activity, negative = cell killing [1, 3]: -13.1%; activity, negative = cell killing [1, 4]: 1.44%

Question: Which Potency (Es-2) does the source give for `O=S(c1cc(Cl)cc(Cl)c1O)c1cc(Cl)cc(Cl)c1O` here?
Answer: inactive

Question: What about the Potency (HeLa) of the same compound?
Answer: inactive

Question: And the Potency (Hek293T)?
Answer: inactive

Question: And the Potency (JEG-3)?
Answer: inactive

Question: And the Potency (OV90)?
Answer: inactive

Question: What about the Potency (PA-1) of the same compound?
Answer: inactive

Question: What about the Potency (SKOV3) of the same compound?
Answer: inactive

Question: What about the Potency (Tov-21-G) of the same compound?
Answer: inactive

Question: What about the Potency (Tov112D) of the same compound?
Answer: inactive

Question: And the activity, negative = cell killing [1, 2]?
Answer: -23.8%

Question: And the activity, negative = cell killing [1, 3]?
Answer: -25%

Question: What about the activity, negative = cell killing [1, 4] of the same compound?
Answer: -26.7%

Question: What about the Potency ([1]; tumour line A) of the same compound?
Answer: 28.2 µM (active)

Question: Which Potency (Es-2) does the source give for `Cc1cccc(C)c1NC(=O)c1ccccc1C(=O)O` here?
Answer: inactive

Question: And the Potency (HeLa)?
Answer: inactive

Question: What about the Potency (Hek293T) of the same compound?
Answer: inactive

Question: What about the Potency (JEG-3) of the same compound?
Answer: inactive

Question: And the Potency (OV90)?
Answer: inactive

Question: What about the Potency (PA-1) of the same compound?
Answer: inactive

Question: What about the Potency (SKOV3) of the same compound?
Answer: inactive

Question: And the Potency (Tov-21-G)?
Answer: inactive

Question: What about the Potency (Tov112D) of the same compound?
Answer: inactive

Question: And the activity, negative = cell killing [1, 2]?
Answer: -1.45%

Question: What about the activity, negative = cell killing [1, 3] of the same compound?
Answer: -18.5%

Question: What about the activity, negative = cell killing [1, 4] of the same compound?
Answer: -17.8%

Question: With `CC(=O)NO` as the compound, how does the Potency (Es-2) read?
Answer: inactive

Question: And the Potency (HeLa)?
Answer: inactive

Question: And the Potency (Hek293T)?
Answer: inactive

Question: What about the Potency (JEG-3) of the same compound?
Answer: inactive

Question: And the Potency (OV90)?
Answer: inactive

Question: What about the Potency (PA-1) of the same compound?
Answer: inactive

Question: And the Potency (SKOV3)?
Answer: inactive

Question: And the Potency (Tov-21-G)?
Answer: inactive

Question: What about the Potency (Tov112D) of the same compound?
Answer: inactive

Question: What about the activity, negative = cell killing [1, 2] of the same compound?
Answer: -7.52%

Question: What about the activity, negative = cell killing [1, 3] of the same compound?
Answer: -5.2%

Question: What about the activity, negative = cell killing [1, 5] of the same compound?
Answer: -11.7%

Question: What about the activity, negative = cell killing [1, 4] of the same compound?
Answer: 11.5%

Question: For `C/C=C/c1ccc(O)c(OC)c1`, which Potency (Es-2) is on record?
Answer: inactive

Question: What about the Potency (HeLa) of the same compound?
Answer: inactive

Question: What about the Potency (Hek293T) of the same compound?
Answer: inactive

Question: What about the Potency (JEG-3) of the same compound?
Answer: inactive

Question: What about the Potency (OV90) of the same compound?
Answer: inactive

Question: And the Potency (PA-1)?
Answer: inactive

Question: And the Potency (SKOV3)?
Answer: inactive

Question: And the Potency (Tov-21-G)?
Answer: inactive

Question: And the Potency (Tov112D)?
Answer: inactive

Question: And the activity, negative = cell killing [1, 2]?
Answer: -4.55%

Question: And the activity, negative = cell killing [1, 3]?
Answer: -0.156%

Question: What about the activity, negative = cell killing [1, 4] of the same compound?
Answer: -3.58%

Question: For `CC(C)Cc1ccc(CC(=O)O)cc1`, which Potency (Es-2) is on record?
Answer: inactive

Question: What about the Potency (HeLa) of the same compound?
Answer: inactive

Question: And the Potency (Hek293T)?
Answer: inactive

Question: What about the Potency (JEG-3) of the same compound?
Answer: inactive

Question: What about the Potency (OV90) of the same compound?
Answer: inactive

Question: And the Potency (PA-1)?
Answer: inactive

Question: What about the Potency (SKOV3) of the same compound?
Answer: inactive

Question: And the Potency (Tov-21-G)?
Answer: inactive

Question: And the Potency (Tov112D)?
Answer: inactive

Question: And the activity, negative = cell killing [1, 2]?
Answer: -12.1%

Question: What about the activity, negative = cell killing [1, 3] of the same compound?
Answer: -2.06%

Question: What about the activity, negative = cell killing [1, 5] of the same compound?
Answer: -12.4%

Question: And the activity, negative = cell killing [1, 4]?
Answer: 9.2%

Question: For `NS(=O)(=O)c1cc2c(cc1Cl)NC(CC1CCCC1)NS2(=O)=O` (stereo not given), which Potency (Es-2) is on record?
Answer: inactive

Question: And the Potency (HeLa)?
Answer: inactive

Question: And the Potency (Hek293T)?
Answer: inactive

Question: And the Potency (JEG-3)?
Answer: inactive

Question: What about the Potency (OV90) of the same compound?
Answer: inactive

Question: And the Potency (PA-1)?
Answer: inactive

Question: What about the Potency (SKOV3) of the same compound?
Answer: inactive

Question: What about the Potency (Tov-21-G) of the same compound?
Answer: inactive

Question: What about the Potency (Tov112D) of the same compound?
Answer: inactive

Question: What about the activity, negative = cell killing ([1]; at 20 µM (top of the series), tumour line C) of the same compound?
Answer: -10.8%

Question: What about the activity, negative = cell killing ([1]; at 21.2 µM (top of the series), tumour line B) of the same compound?
Answer: -9.27%

Question: What about the activity, negative = cell killing ([1]; at 21.2 µM (top of the series), tumour line D) of the same compound?
Answer: -11%

Question: What about the activity, negative = cell killing ([1]; at 21.3 µM (top of the series), tumour line A) of the same compound?
Answer: -13.5%

Question: Which Potency (Es-2) does the source give for `CC(=O)N[C@@H](CCC(=O)O)C(=O)O` here?
Answer: inactive

Question: And the Potency (HeLa)?
Answer: inactive

Question: And the Potency (Hek293T)?
Answer: inactive

Question: What about the Potency (JEG-3) of the same compound?
Answer: inactive

Question: And the Potency (OV90)?
Answer: inactive

Question: And the Potency (PA-1)?
Answer: inactive

Question: What about the Potency (SKOV3) of the same compound?
Answer: inactive

Question: What about the Potency (Tov-21-G) of the same compound?
Answer: inactive

Question: What about the Potency (Tov112D) of the same compound?
Answer: inactive

Question: What about the activity, negative = cell killing [1, 2] of the same compound?
Answer: 2.35%

Question: What about the activity, negative = cell killing [1, 3] of the same compound?
Answer: -7.45%

Question: What about the activity, negative = cell killing [1, 5] of the same compound?
Answer: -9.15%

Question: And the activity, negative = cell killing [1, 4]?
Answer: -3.96%

Question: With `CCN[C@@H]1C[C@H](N)[C@@H](OC2OC(CN)=CCC2N)[C@H](O)[C@H]1O[C@H]1OC[C@](C)(O)[C@H](NC)[C@H]1O` (stereo not given in full) as the compound, how does the activity change, negative = cytotoxicity (Es-2) read?
Answer: 9.29% [at 0.462 µM]

Question: And the activity change, negative = cytotoxicity (HeLa)?
Answer: 15.4% [at 0.462 µM]

Question: And the activity change, negative = cytotoxicity (Hek293T)?
Answer: 3.5% [at 0.462 µM]

Question: And the activity change, negative = cytotoxicity (JEG-3)?
Answer: 13.2% [at 0.462 µM]

Question: What about the activity change, negative = cytotoxicity (OV90) of the same compound?
Answer: -4.98% [at 0.462 µM]

Question: And the activity change, negative = cytotoxicity (PA-1)?
Answer: 0.807% [at 0.462 µM]

Question: What about the activity change, negative = cytotoxicity (SKOV3) of the same compound?
Answer: -8.65% [at 0.462 µM]

Question: And the activity change, negative = cytotoxicity (Tov-21-G)?
Answer: 7.74% [at 0.462 µM]

Question: What about the activity change, negative = cytotoxicity (Tov112D) of the same compound?
Answer: -3.87% [at 0.462 µM]

Question: What about the activity, negative = cell killing [1, 2] of the same compound?
Answer: -4.35%

Question: And the activity, negative = cell killing [1, 3]?
Answer: 14.1%

Question: What about the activity, negative = cell killing [1, 5] of the same compound?
Answer: -22.3%

Question: And the activity, negative = cell killing [1, 4]?
Answer: -13.2%

Question: What does the source list for `CN1CCN(c2cc3c(cc2F)c(=O)c(C(=O)O)cn3-c2ccc(F)cc2)CC1`?
Answer: Potency (Es-2): inactive; Potency (HeLa): inactive; Potency (Hek293T): inactive; Potency (JEG-3): inactive; Potency (OV90): inactive; Potency (PA-1): inactive; Potency (SKOV3): inactive; Potency (Tov-21-G): inactive; Potency (Tov112D): inactive; activity, negative = cell killing [1, 2]: -7.1%; activity, negative = cell killing [1, 3]: -1.79%; activity, negative = cell killing [1, 5]: -26.7%; activity, negative = cell killing [1, 4]: 5.61%

Question: Which results are given for `CC(=O)Nc1ccc(OCC(O)CNC(C)C)cc1` (stereo not given)?
Answer: Potency (Es-2): inactive; Potency (HeLa): inactive; Potency (Hek293T): inactive; Potency (JEG-3): inactive; Potency (OV90): inactive; Potency (PA-1): inactive; Potency (SKOV3): inactive; Potency (Tov-21-G): inactive; Potency (Tov112D): inactive; activity, negative = cell killing [1, 2]: -1.74%; activity, negative = cell killing [1, 3]: -7.95%; activity, negative = cell killing [1, 5]: -46.4%; activity, negative = cell killing [1, 4]: -12.1%

Question: What does the source list for `NCc1ccccc1Sc1ccccc1CO`?
Answer: Potency (Es-2): inactive; Potency (HeLa): inactive; Potency (Hek293T): inactive; Potency (JEG-3): inactive; Potency (OV90): inactive; Potency (PA-1): inactive; Potency (SKOV3): inactive; Potency (Tov-21-G): inactive; Potency (Tov112D): inactive; activity, negative = cell killing [1, 2]: -12.4%; activity, negative = cell killing [1, 3]: -24%; activity, negative = cell killing [1, 4]: -18%; Potency ([1]; tumour line A): 35.5 µM (active)
